Experimental data reported in PubChem BioAssay AID1259313 (Sanford-Burnham Center for Chemical Genomics, 2017).
Among all 340,000 compounds or so, about 8,500 (2.5%) were called active. Only a selection was taken, and actives are over-represented in it overall. Unmarked numbers belong to inactive results.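 How the source made its calls: active means melting temperature shift of at least 10% of the positive control shift, at one fixed dose; inactive means the rest.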

test system: Glutamate receptor ionotropic, NMDA 3A (GRIN3A) ligand-binding domain; experiment: NR3A LBD thermal stabilization by compounds – biophysical, differential scanning fluorimetry, uHTS, primary screen (AID 1259313); details: at 25 µM, stronger effect = higher value, 0% = protein alone, 100% = glycine-bound protein

SMILES | Tm shift relative to glycine control
Cc1ccc(CNC(=O)CC2Sc3ccccc3NC2=O)cc1 (stereo not drawn) | -1.5%
CCOC(=O)c1c(-c2ccccc2)oc2cc(Br)c(O)c(C=O)c12 | -7.04%
Cc1ccc(OC(=O)CCC(=O)Nc2ccc(Br)cc2)cc1 | 0.17%
NCC(=O)c1cccc2ccc[n+]([O-])c12 | 7.2%
Cc1occc1C(=O)Nc1cccc(S(=O)(=O)N2CCOCC2)c1 | 0.26%
O=C(O)c1ccccc1N=N/C(=N/Nc1cc(S(=O)(=O)O)ccc1O)c1ccccc1 | 25.2% (active)
Cc1ccc(S(=O)(=O)N(C)c2ccc(OCC(=O)OCc3ccc(C#N)cc3)cc2)cc1 | 12.6% (active)
CCOn1c(=O)c(=O)n(O)c2ccccc21 | 6.16%
COc1ccc2c(c1)C(SCC(=O)NCc1ccccc1)CC(C)(C)O2 (stereo not drawn) | -0.16%
C/C(=N/NC(=O)C1COc2ccccc2O1)c1ccco1 (stereo not drawn) | 0.45%
COc1ccc(NS(=O)(=O)c2ccc3oc(SCC(N)=O)nc3c2)cc1 | -0.47%
CCOC(=O)c1nc(N)sc1C(=O)OCC | 17.7% (active)
COCCNC(=O)Nc1ccc2nc(-c3ccco3)c(-c3ccco3)nc2c1 | -1.95%
COc1ccc(S(=O)(=O)NNC(=O)Nc2ccc(C)cc2)c(OC)c1 | -2.73%
O=C(NCCS(=O)(=O)N1CCN(c2ccccc2)CC1)c1ccco1 | 2.13%
Cc1ccc(NC(=O)COC(=O)CN2CCCCCC2=O)c(C)c1 | -0.17%
COc1ccc(/C=C/c2nnc(NC(=O)C(C)C)s2)cc1 | 6.05%
CCC(C)NC(=O)C1c2ccccc2C(=O)N1Cc1ccccc1 (stereo not drawn) | 0.89%
NS(=O)(=O)c1ccc(NC(=O)COC(=O)c2ccco2)cc1 | -3.86%
COc1cccc(-n2cc3c(c2-c2ccccc2)c(=O)n(C)c(=O)n3C)c1 | -1.71%
Cc1ccc(NC(=O)NC(=O)c2ccccc2)cc1F | -0.73%
CSCCC(NC(=O)c1ccc(Cl)cc1Cl)C(=O)NNC(=O)c1csc(N2CCOCC2)n1 (stereo not drawn) | -1.92%
Cc1cc(NC(=O)c2ccc(F)cc2)ccc1NC(=O)c1ccco1 | -2.39%
Cc1ccc(-c2cn3cc([N+](=O)[O-])ccc3n2)cc1 | 0.72%

SMILES | Tm shift relative to glycine control
CC(C(=O)Nc1ccc(S(=O)(=O)N2CCCC2)cc1)N(C)Cc1ccc(F)cc1 (stereo not drawn) | -1.56%
O=C(NCc1cccs1)c1ccc2c(c1)ncn2C1CCCC1 | -0.09%
Cc1cc(C)c(NC(=O)CN2CCOCCOCCOCCOCC2)c(C)c1 | 0.86%
O=C(NC(=S)Nc1cccc2c(O)cccc12)c1cccc(Br)c1 | 23.1% (active)
O=C(Nc1ccccc1-c1ccccc1)c1cccs1 | -0.76%
CCn1c(CSc2nc(C)cc(C)n2)nnc1SCC(N)=O | 1.48%
Cc1csc(NC(=O)C2CCN(S(=O)(=O)c3ccccc3)CC2)n1 | 2.42%
Cc1cc(C)c(C)c(S(=O)(=O)N2CCN(C(=O)c3ccc4c(=O)n5c(nc4c3)CCC5)CC2)c1C | -1.83%
CN(C(=O)Cn1nnc(-c2ccc(F)cc2)n1)C1CCS(=O)(=O)C1 (stereo not drawn) | 0.08%
COc1cc(NS(=O)(=O)c2ccc(NC(=S)NC(=O)c3ccc(Br)cc3)cc2)ncn1 | -6.1%
O=C1C2N=NN(CC(=O)N3N=C(c4cccc5ccccc45)CC3c3ccccc3)C2C(=O)N1c1ccccc1 (stereo not drawn) | -0.6%
COC(=O)CN1C(=S)N(c2ccccc2)C(=O)C1CC(=O)Nc1ccc(Cl)cc1 (stereo not drawn) | 28.7% (active)
CCOC(=O)N1CCN(Cc2nnc(-c3ccccc3Cl)o2)CC1 | 0.35%
CN(Cc1ccco1)S(=O)(=O)c1nnc(NC(=O)c2ccccc2)s1 | -1.03%
COc1ccc(C(=O)NCc2nnc(SCC(=O)Nc3cccc(OC)c3)o2)cc1 | -1.39%
O=C(Nc1ccc2oc(-c3ccc4ccccc4c3)nc2c1)c1cccs1 | 25.9% (active)
CCOC(=O)CCP(=O)(O)C(O)(c1ccccc1)c1ccccc1 | -1.33%
CC(C)c1cc(CN2CCOCC2)cc(C(C)C)c1O | -0.77%
CCCNC(=O)c1ccccc1NC(=O)CSCc1ccc(OC)cc1 | 12.7% (active)
O=C(CSc1nc2ccc([N+](=O)[O-])cc2[nH]1)c1ccc(Cl)cc1 | 18.5% (active)
Cc1nonc1C(=O)N/N=C/c1ccc(O)cc1 | -3.82%
O=S(=O)(Nc1ccccc1Cl)c1cccc2nsnc12 | -0.29%
COc1ccc(/C=C/C(=O)OCC(=O)NCc2cccs2)cc1OC | 0.79%
O=C(COc1nsnc1N1CCOCC1)Nc1ccccc1Cl | 1.49%

SMILES | Tm shift relative to glycine control
Cc1ccc(S(=O)(=O)N2CCCCC2)cc1NC(=O)CCNC(=O)c1ccccc1 | 10.2% (active)
COc1ccc(-c2nn(-c3ccccc3)cc2/C=C2/SC(=S)N(CCCC(=O)O)C2=O)c(C)c1 | 12.5% (active)
CN(C)CCCn1c(=O)n(Cc2ccccc2)c(=O)c2c3c(sc21)CCCCC3 | -3.1%
COC(=O)C1=C(C)N(C)C(=S)NC1c1ccccc1 (stereo not drawn) | 1.46%
O=S(=O)(Nc1ccccc1Br)c1cccs1 | 0.85%
COc1ccccc1N1CCN(c2ncnc3sc(C)c(-c4ccccc4)c23)CC1 | 1.26%
O=C(Nc1ccc2nc3n(c(=O)c2c1)CCCC3)c1ccc(Cl)nc1 | -1.29%
CC(C)NC(=O)C(=O)NCCCOC(C)C | 18.7% (active)
N#C/C(=C\c1ccccc1)c1n[nH]c(Cn2cncn2)n1 | -0.2%
COc1ccc(S(=O)(=O)Nc2ccc3cn[nH]c3c2)cc1[N+](=O)[O-] | -8.84%
COC(=O)c1ccc(CN(c2ccccc2OC)S(=O)(=O)c2cccs2)o1 | 0%
COc1ccc(NS(=O)(=O)c2ccc(C)c(C(=O)NNC(=O)c3csc(N4CCOCC4)n3)c2)cc1 | 0.91%
COc1ccc(NC(=O)COC(=O)CNC(=O)C2CCCCC2)cc1 | -0.45%
O=C(Nc1ccc(OC(F)(F)F)cc1)c1ccc2c(c1)no[n+]2[O-] | -3.76%
O=C1CCCC(O)=C1N=Nc1ccc2ncsc2c1 | -0.17%
COc1ccc(-c2ccc3c(c2)C2CC3CCN2CCC#N)cc1 (stereo not drawn) | 0.87%
CCOc1ccc(NC(=O)CCS(=O)(=O)c2ccc3c(c2)CCCN3C(=O)CC)cc1 | -2.2%
COCCn1c(=NC(=O)c2ccccc2[N+](=O)[O-])sc2cc(S(C)(=O)=O)ccc21 | 3.81%
COc1ccc(Cn2c(=S)[nH]c3cc(C(=O)N4CCCCC4)ccc3c2=O)cc1 | 0.18%
O=S(=O)(Nc1ncnc2sccc12)c1cccc(F)c1 | -0.96%
COc1ccc(/C=C2/C(=O)OCc3cc(OC)c(OC)cc32)c(OC)c1 | 24.2% (active)
Cc1ccc2c(c1)N(CC(=O)N(Cc1ccccn1)Cc1ccco1)C(=O)C(C(C)C)O2 (stereo not drawn) | 0.17%
CC1(C)C=Cc2c(ccc3c2OC[C@@H](c2ccc(O)cc2O)C3)O1 | 8.09%
N#CC1(Nc2ccc(-c3ccc(Cl)cc3)cc2)CCCC1 | 20.4% (active)

SMILES | Tm shift relative to glycine control
CCc1cccc2c3c([nH]c12)C(CC)(CC(=O)O)OCC3 (stereo not drawn) | 14.4% (active)
COc1ccc(NC(=S)N2CCc3cc(OC)c(OC)cc3C2)cc1 | -0.36%
O=C(O)c1ccc(/C=N/NC(=O)c2ccc(Br)cc2)cc1 | -0.55%
CCOC(=O)CNc1nc(Cl)nc(Nc2ccccc2)n1 | -0.5%
Cc1ccc(NC(=O)c2cccc(S(=O)(=O)N3CCCc4ccccc43)c2)nc1 | 2.57%
O=C(Nc1ccccc1C(=O)N1CCOCC1)C1CCC(=O)N1C1CCCC1 (stereo not drawn) | -0.29%
COc1ccc(NC(=O)NCCN2CCN(c3ccc(C)cc3)CC2)c(Cl)c1 | -3.16%
O=C(NCCCN1CCOCC1)c1cnn2c(-c3ccccc3)cc(-c3ccccc3)nc12 | -3.89%
CCC(=O)N1CCN=C1SCc1ccc(F)cc1 | 1.29%
Cc1c(CN2CCCC(C(=O)c3cccc(Cl)c3)C2)c(=O)n(-c2ccccc2)n1C (stereo not drawn) | -0.59%
CC(=O)c1ccc(NC(=O)CCNS(=O)(=O)c2cc(Br)cnc2N)cc1 | -12.8%
CSc1ncccc1C(=O)Nc1ccc(C)cn1 | 0.09%
COc1ccc(OC)c(Nc2nc(-c3ccc(O)c(O)c3)cs2)c1 | 19% (active)
C/C(=N\Nc1ccc(Cl)nn1)c1ccccc1O | -6.71%
Cn1c(C(=O)OC(C(=O)NC2CCCCC2)c2ccccn2)cc2sccc21 (stereo not drawn) | -2.22%
COCc1nnc(NC(=O)c2ccc3c(c2)OCO3)s1 | -0.5%
CC(CO)N1CCS(=O)(=O)CC1 (stereo not drawn) | 0.09%
COc1cc(/C=C(\C#N)c2nc3ccccc3[nH]2)ccc1O | 28.5% (active)
CCOc1cc(/C=C(\C#N)c2nc(-c3cccs3)c(NC(C)=O)s2)ccc1O | 10.9% (active)
COCC(C)OC(=O)c1c(N)n(CCCN2CCOCC2)c2nc3ccccc3nc12 (stereo not drawn) | -0.69%
C=CCc1cccc(/C=N/NC(=O)COc2ccc(-n3cnnn3)cc2)c1O | 24.6% (active)
